Results from PubChem BioAssay (NCATS).
A number with no mark means an inactive call. Activity calls are given as the source filed them. The rule behind the calls is not given here.

Tested on: HIV-1 nucleocapsid protein NCp7 (binding to TG oligonucleotide)
Assay: HIV Nucleocapsid (AID 346);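 note: potency is for inhibitors that block NC binding and lower polarization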
Conditions: HIV-1 NC / fluorescein-TGTGTGTG probe, fluorescence polarization
Summary of the method: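 Reagents dispensed (10 nM TG4xF, 100 nM HIV-1 NC), plates spun, compounds pin-transferred, then incubated 1 hr at room temperature before FP imaging. Buffer: Hepes pH 7.5, 250mM NaCl, 1uM ZnCl2, 100 uM TCEP, 5 mM 2-mercaptoethanol.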
Potency is the fitted concentration of half-maximal effect.

Structure (SMILES) | Potency
COC(=O)N1CCC[C@@]2(CCN(C(=O)Nc3cccc(F)c3)C2)C1 | > 20 µM
COc1ccccc1CNc1nc(-c2cccc(C#N)c2)nc2ccccc12 | > 20 µM
COc1cccc(-c2ccc3ncnc(N4CCOCC4)c3c2)c1 | > 20 µM
CC(=O)N1CCC2(CC1)CN(Cc1ccccc1)C2 | > 20 µM
COC(=O)N1CCC[C@@]2(CCN(C(=O)Nc3ccccc3)C2)C1 | > 20 µM
CC(=O)NCCNc1cc(-c2ccccc2CN(C)C)ncn1 | > 20 µM
COc1ccc(-c2nc3cnc(N4CCNCC4)nc3n(Cc3ccc(F)cc3)c2=O)cc1 | > 20 µM
CNc1ncnc2ccc(-c3ccccc3C)cc12 | > 20 µM
O=c1c(-c2cccc(Cl)c2)nc2cncnc2n1-c1ccccc1 | > 20 µM
c1cncc(-c2nc(-n3ccnc3)c3ccccc3n2)c1 | > 20 µM
O=C(c1cccc(F)c1)N1CCC2(CC1)CN(C(c1ccccc1)c1ccccc1)C2 | > 20 µM
O=C(c1csnn1)N1CCC2(CCCN(c3ccncc3)C2)CC1 | > 20 µM
O=c1c(-c2ccc(F)c(F)c2)nc2cncnc2n1Cc1ccc(F)cc1 | > 20 µM
O=C(c1ccncc1)N1CCC[C@@]2(CCN(C(c3ccccc3)c3ccccc3)C2)C1 | > 20 µM
Cc1ccccc1-c1nccc(NCCN2CCOCC2)n1 | > 20 µM
COc1ccc(-c2nc3cnc(N4CCN(C)CC4)nc3n(C3CC3)c2=O)cc1 | > 20 µM
O=c1c(-c2ccc(Cl)cc2)nc2cnc(N3CCOCC3)nc2n1C1CC1 | > 20 µM
COc1cccc(-c2cncnc2NC2CCNCC2)c1 | > 20 µM
O=C(c1cnccn1)N1CCC2(CCCN(c3ccccc3)C2)CC1 | > 20 µM
Cc1ccccc1-c1nccc(NCc2cccnc2)n1 | > 20 µM
O=c1c(-c2cc(F)cc(F)c2)nc2cnc(Oc3ccccc3)nc2n1C1CC1 | > 20 µM
COc1cccc(Cn2c(=O)c(C)nc3cnc(N(C)C)nc32)c1 | > 4 µM
O=c1c(-c2cccs2)nc2cnc(Nc3ccccc3)nc2n1C[C@H]1CCCO1 | 4.11 µM (active)
COCC(=O)N1CCC2(CC1)CN(C(=O)Nc1cccc(C#N)c1)C2 | > 20 µM
COc1ccccc1CNc1ncncc1-c1ccc(C(=O)N(C)C)cc1 | > 20 µM
